Reference: PubChem BioAssay (EPA / NIEHS)
Inconclusive results are not listed. The source made the active and inactive calls. How the source made its calls, unless noted: active means hit-call score of the fitted dose curve at least 0.9, where 1 is the maximum; inactive means score below 0.9.

Legend:
[1] = target: Glucocorticoid receptor (Homo sapiens) (UniProt P04150); assay: ATG_GR_TRANS: Attagene TRANS-FACTORIAL HepG2 Assay for human Glucocorticoid Receptor (GR) (AID 2282978; active means hit-call score of the fitted dose curve at least 0.9, where 1 is the maximum;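 further: activators score as hits since higher reporter transcript over DMSO is fitted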); details: HepG2 Attagene TRANS GR reporter, mRNA transcription
Glucocorticoid receptor (Homo sapiens), sequence (P04150 whole entry, looked up, the tested form may be a part): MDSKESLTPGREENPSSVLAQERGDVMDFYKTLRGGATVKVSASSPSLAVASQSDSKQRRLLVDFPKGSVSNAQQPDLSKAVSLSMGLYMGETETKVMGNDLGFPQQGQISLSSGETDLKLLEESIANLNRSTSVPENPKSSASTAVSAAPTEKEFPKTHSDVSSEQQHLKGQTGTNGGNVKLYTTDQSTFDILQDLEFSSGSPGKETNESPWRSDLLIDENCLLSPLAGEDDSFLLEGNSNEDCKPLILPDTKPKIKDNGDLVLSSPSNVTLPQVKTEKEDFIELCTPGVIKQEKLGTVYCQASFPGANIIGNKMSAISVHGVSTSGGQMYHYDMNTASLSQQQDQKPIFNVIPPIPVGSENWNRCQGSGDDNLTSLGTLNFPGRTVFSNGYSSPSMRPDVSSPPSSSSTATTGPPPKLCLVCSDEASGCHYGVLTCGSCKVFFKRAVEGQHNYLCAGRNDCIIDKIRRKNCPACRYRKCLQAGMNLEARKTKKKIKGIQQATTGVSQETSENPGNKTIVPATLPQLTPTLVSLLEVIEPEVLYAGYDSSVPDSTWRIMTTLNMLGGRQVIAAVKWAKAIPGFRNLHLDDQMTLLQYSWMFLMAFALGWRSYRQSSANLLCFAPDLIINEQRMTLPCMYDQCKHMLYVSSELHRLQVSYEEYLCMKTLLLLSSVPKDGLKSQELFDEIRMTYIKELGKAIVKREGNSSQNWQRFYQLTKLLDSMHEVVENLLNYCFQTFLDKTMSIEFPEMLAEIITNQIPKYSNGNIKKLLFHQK
Summary of the method: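 HepG2 cells transiently transfected with GAL4-UAS reporter units and exogenous GR-Gal4 chimera, dosed 24 h. Reporter mRNA by RT-PCR, FAM labeling, HpaI digest and capillary electrophoresis; gain-of-signal fit versus DMSO.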

[2] = target: Bile acid receptor (Homo sapiens) (UniProt Q96RI1); assay: ATG_FXR_TRANS: Attagene TRANS-FACTORIAL HepG2 Assay for Farnesoid X Receptor (FXR) (AID 2282979; active means hit-call score of the fitted dose curve at least 0.9, where 1 is the maximum;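 further: hits raise reporter mRNA above DMSO so AC50 marks FXR activation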); details: HepG2 Attagene TRANS FXR-GAL4 reporter transcription
Summary of the method: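 After 24 h chemical treatment of transfected HepG2 cells, GAL4-UAS reporter transcripts driven by an exogenous FXR-GAL4 fusion were measured by RT-PCR and capillary electrophoresis. Increases over DMSO were fitted.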

[3] = target: Hepatocyte nuclear factor 4-alpha (Homo sapiens) (UniProt P41235); assay: ATG_HNF4a_TRANS: Attagene TRANS-FACTORIAL HepG2 Assay for human Hepatocyte Nuclear Factor 4 alpha (HNF4a) (AID 2282982; active means hit-call score of the fitted dose curve at least 0.9, where 1 is the maximum); details: HepG2 HNF4a transactivation reporter, mRNA readout
Hepatocyte nuclear factor 4-alpha (Homo sapiens), sequence (P41235 whole entry, looked up, the tested form may be a part): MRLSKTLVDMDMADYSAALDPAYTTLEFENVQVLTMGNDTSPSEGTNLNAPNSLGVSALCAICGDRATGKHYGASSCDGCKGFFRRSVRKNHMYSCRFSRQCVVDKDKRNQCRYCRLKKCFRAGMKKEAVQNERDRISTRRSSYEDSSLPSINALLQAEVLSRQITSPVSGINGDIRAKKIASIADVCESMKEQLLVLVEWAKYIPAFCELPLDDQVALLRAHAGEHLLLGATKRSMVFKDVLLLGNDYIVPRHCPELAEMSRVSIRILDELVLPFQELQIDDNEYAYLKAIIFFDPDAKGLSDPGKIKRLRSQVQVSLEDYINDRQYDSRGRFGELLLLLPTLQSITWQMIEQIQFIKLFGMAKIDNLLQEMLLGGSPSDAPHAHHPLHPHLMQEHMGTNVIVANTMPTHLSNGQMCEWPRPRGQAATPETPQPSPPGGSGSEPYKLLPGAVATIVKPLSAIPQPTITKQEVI
Summary of the method: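 Gain-of-signal mRNA induction, relative to DMSO vehicle, was read after 24 h compound treatment of HepG2 cells bearing transfected GAL4-UAS reporters. Detection used RT-PCR, 6-FAM primer extension and capillary electrophoresis.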

[4] = ATG_M_06_TRANS: Attagene TRANS-FACTORIAL HepG2 Assay for M06 Transcription Factor (Internal Marker) (AID 2282983; active means hit-call score of the fitted dose curve at least 0.9, where 1 is the maximum); details: HepG2 Attagene TRANS M06 internal marker reporter
Summary of the method: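 Internal-marker background readout from a multiplexed TRANS reporter system in HepG2; 24 h dosing; mRNA induction quantified by RT-PCR plus capillary electrophoresis fluorescence; DMSO as negative control and baseline.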

[5] = ATG_M_32_TRANS: Attagene TRANS-FACTORIAL HepG2 Assay for M32 Transcription Factor (Internal Marker) (AID 2282984; active means hit-call score of the fitted dose curve at least 0.9, where 1 is the maximum;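 further: transcript level of a background control reporter unit measured by RT-PCR and capillary electrophoresis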); details: HepG2 Attagene TRANS M32 internal marker reporter
Summary of the method: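 Capillary electrophoresis of 6-FAM-labelled reporter fragments gives the signal; data fitted for gain over DMSO negative control. Source: HepG2 cells bearing transient multiple reporter transcription units, 24 h exposure.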

[6] = target: Transcriptional activator Myb (Homo sapiens) (UniProt P10242); assay: ATG_Myb_CIS: Attagene CIS-FACTORIAL HepG2 Assay for human Myeloblastosis (Myb) Proto-Oncogene Transcription Factor (AID 2282986); details: HepG2 Attagene CIS-FACTORIAL Myb reporter transcription; actives raise or lower the signal
Transcriptional activator Myb (Homo sapiens), sequence (P10242 whole entry, looked up): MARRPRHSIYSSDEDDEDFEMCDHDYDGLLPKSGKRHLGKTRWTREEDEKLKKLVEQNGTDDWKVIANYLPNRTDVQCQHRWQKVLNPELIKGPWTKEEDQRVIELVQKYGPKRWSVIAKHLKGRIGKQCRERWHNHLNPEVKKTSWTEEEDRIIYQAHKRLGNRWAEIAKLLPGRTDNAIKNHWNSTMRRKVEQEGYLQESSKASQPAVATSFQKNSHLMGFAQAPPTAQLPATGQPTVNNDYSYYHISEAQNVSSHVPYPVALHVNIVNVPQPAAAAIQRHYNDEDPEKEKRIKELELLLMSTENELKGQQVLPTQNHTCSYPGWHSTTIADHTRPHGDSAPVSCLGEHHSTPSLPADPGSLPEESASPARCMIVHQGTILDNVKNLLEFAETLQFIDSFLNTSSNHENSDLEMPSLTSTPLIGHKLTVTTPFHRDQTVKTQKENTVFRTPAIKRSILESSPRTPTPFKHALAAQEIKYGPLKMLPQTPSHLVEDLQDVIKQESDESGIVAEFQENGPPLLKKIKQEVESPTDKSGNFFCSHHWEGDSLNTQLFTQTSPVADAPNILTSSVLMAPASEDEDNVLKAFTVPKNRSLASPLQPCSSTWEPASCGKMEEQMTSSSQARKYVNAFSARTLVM
Summary of the method: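 Transiently transfected HepG2 cells carrying a multiplexed cis-promoter reporter set report endogenous Myb activity after 24 h compound exposure. Reporter mRNA is read by RT-PCR with capillary electrophoresis of fluorescent products, fitted bidirectionally against DMSO.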

[7] = target: Nuclear respiratory factor 1 (Homo sapiens) (UniProt Q16656); assay: ATG_NRF1_CIS: Attagene CIS-FACTORIAL HepG2 Assay for human Nuclear Respiratory Factor 1 (NRF1) Orphan Gene (AID 2282987); details: HepG2 NRF1 cis-element reporter, Attagene multiplex; actives raise or lower the signal
Nuclear respiratory factor 1 (Homo sapiens), sequence (Q16656 whole entry, looked up): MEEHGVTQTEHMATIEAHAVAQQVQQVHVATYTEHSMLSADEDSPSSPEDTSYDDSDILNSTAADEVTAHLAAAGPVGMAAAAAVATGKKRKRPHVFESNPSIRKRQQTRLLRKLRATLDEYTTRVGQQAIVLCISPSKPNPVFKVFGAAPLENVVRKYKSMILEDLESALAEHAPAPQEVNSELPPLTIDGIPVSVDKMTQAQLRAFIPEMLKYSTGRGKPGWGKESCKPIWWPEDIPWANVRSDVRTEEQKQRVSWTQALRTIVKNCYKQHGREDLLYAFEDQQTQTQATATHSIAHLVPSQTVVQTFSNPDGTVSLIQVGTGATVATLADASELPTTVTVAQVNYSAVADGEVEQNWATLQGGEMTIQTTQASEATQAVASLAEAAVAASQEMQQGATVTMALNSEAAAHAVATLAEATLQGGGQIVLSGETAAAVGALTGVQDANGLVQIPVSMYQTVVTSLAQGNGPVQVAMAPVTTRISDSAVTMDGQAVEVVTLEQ
Summary of the method: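 HepG2 cells transiently transfected with multiple cis-regulated reporter units, exposed 24 h. Reporter mRNAs measured by RT-PCR, fluorescent labelling, HpaI digestion and capillary electrophoresis; bidirectional fitting against DMSO.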

[8] = ATG_NFI_CIS: Attagene CIS-FACTORIAL HepG2 Assay for human Nuclear Factor I (NFI) (AID 2282989); details: HepG2 cis-regulatory reporter, NFI response element transcription; actives raise or lower the signal
Summary of the method: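 Reporter transcription driven by endogenous transcription factors in HepG2 cells; 24 h treatment. Quantitation by labelled RT-PCR fragments on capillary electrophoresis, gain- or loss-of-signal relative to DMSO.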

[9] = target: Myc proto-oncogene protein (Homo sapiens) (UniProt P01106); assay: ATG_Myc_CIS: Attagene CIS-FACTORIAL HepG2 Assay for human Myelocytomatosis (Myc) Proto-Oncogene Transcription Factor (AID 2282990); details: HepG2, Attagene cis-reporter transcription factor activity; actives raise or lower the signal
Myc proto-oncogene protein (Homo sapiens), sequence (P01106 whole entry, looked up, the tested form may be a part): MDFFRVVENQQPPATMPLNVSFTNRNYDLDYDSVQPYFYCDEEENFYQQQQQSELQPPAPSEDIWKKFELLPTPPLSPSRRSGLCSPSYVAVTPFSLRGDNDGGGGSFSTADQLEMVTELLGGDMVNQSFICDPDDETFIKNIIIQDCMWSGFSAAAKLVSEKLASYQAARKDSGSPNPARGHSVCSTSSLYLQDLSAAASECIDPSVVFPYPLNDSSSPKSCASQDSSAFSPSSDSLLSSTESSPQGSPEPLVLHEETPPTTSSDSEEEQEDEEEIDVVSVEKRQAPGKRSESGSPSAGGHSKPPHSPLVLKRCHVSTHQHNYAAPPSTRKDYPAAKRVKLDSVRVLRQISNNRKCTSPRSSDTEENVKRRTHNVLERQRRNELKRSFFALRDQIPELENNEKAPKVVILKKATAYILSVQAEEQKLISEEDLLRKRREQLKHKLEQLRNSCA
Summary of the method: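 Read-out: fluorescent reporter mRNA fragments resolved by capillary electrophoresis after RT-PCR. Human HepG2 liver cells carried transfected cis-element reporter units and were dosed for 24 h. Gain or loss of signal fitted relative to DMSO baseline.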

[10] = ATG_NRF2_ARE_CIS: Attagene CIS-FACTORIAL HepG2 Assay for human Nuclear Factor Erythroid 2 Related Factor 2 (NFR2) response to Antioxidant Response Elements (ARE) (AID 2282992); details: HepG2 Attagene ARE/NRF2 reporter, transcription factor activity; actives raise or lower the signal;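 on AC50: reporter mRNA level measured by RT-PCR and capillary electrophoresis fluorescence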
Summary of the method: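 HepG2 cells transiently transfected with multiplexed cis-element reporter constructs, 24 h after chemical dosing; reporter mRNA quantified by RT-PCR, fluorescent primer extension, HpaI digestion and capillary electrophoresis. Bidirectional fit relative to DMSO.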

[11] = ATG_Oct_MLP_CIS: Attagene CIS-FACTORIAL HepG2 Assay for human Octamer-Binding Transcription Factor (Oct) (AID 2282993); details: HepG2 Attagene cis-factorial Oct reporter, mRNA; actives raise or lower the signal
Summary of the method: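 Transfected HepG2 cells, 24 h treatment. Reporter mRNA quantified by RT-PCR–capillary electrophoresis; bidirectional fitting against DMSO.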

[12] = target: Cellular tumor antigen p53 (Homo sapiens) (UniProt P04637); assay: ATG_p53_CIS: Attagene CIS-FACTORIAL HepG2 Assay for human p53 Transcription Factor (AID 2282994); details: HepG2 p53 cis-element reporter, Attagene mRNA; actives raise or lower the signal
Cellular tumor antigen p53 (Homo sapiens), sequence (P04637 whole entry, looked up): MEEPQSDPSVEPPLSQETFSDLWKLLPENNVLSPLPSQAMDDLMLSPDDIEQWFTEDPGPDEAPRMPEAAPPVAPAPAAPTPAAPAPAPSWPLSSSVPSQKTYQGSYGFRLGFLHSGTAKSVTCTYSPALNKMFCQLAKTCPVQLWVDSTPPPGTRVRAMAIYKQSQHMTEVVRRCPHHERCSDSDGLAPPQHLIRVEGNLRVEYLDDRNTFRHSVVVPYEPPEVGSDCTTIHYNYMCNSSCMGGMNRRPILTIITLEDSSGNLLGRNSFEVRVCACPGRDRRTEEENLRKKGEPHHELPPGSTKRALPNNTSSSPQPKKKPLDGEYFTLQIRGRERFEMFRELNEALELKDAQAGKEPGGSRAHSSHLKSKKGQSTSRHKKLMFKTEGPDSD
Summary of the method: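 HepG2 cells transiently transfected with cis-regulated multiple reporter transcription units, dosed 24 h. Reporter mRNA measured by RT-PCR, 6-FAM primer extension, HpaI digestion and capillary electrophoresis; bidirectional fit relative to DMSO.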

[13] = target: Nuclear receptor subfamily 4 group A member 2 (Homo sapiens) (UniProt P43354); assay: ATG_NURR1_TRANS: Attagene TRANS-FACTORIAL HepG2 Assay for human Nuclear Receptor Related Protein 1 (NURR1) (AID 2282985; active means hit-call score of the fitted dose curve at least 0.9, where 1 is the maximum); details: HepG2 Attagene TRANS reporter, mRNA readout
Nuclear receptor subfamily 4 group A member 2 (Homo sapiens), sequence (P43354 whole entry, looked up): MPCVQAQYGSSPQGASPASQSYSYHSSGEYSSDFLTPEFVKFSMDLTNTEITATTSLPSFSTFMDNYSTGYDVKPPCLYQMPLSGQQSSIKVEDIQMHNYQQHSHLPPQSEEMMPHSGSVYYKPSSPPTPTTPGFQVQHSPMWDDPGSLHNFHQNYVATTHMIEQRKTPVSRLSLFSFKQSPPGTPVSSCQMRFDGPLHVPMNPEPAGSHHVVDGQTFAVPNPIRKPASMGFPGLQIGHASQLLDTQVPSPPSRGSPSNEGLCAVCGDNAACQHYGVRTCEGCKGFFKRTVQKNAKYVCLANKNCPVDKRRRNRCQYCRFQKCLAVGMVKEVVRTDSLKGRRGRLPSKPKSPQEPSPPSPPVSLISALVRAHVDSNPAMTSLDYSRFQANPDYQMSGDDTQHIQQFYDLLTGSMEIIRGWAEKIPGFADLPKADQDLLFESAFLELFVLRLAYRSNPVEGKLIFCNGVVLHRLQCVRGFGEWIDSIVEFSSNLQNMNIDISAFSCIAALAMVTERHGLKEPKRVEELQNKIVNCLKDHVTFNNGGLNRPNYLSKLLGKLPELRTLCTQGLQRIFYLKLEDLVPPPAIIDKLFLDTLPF
Summary of the method: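 HepG2 / transient MRTU transfection / 24 h compound exposure / RT-PCR + CE fluorescence of reporter mRNA / gain-of-signal vs DMSO.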

[14] = ATG_NF_kB_CIS: Attagene CIS-FACTORIAL HepG2 Assay for human Nuclear Factor Kappa B (NF-kB) (AID 2282991); details: HepG2 Attagene cis-factorial NF-kB reporter mRNA; actives raise or lower the signal
Summary of the method: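 HepG2 cells transfected with cis-promoter-driven reporter units, so endogenous transcription factor activity is measured. Reporter mRNA quantified 24 h after dosing by RT-PCR and capillary electrophoresis, with bidirectional fitting against DMSO.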

[15] = BSK_3C_TissueFactor: BioMAP Diversity Plus: 3C Assay for Tissue Factor Biomarker Activity (AID 2282997); details: BioMAP 3C HUVEC, tissue factor biomarker readout; actives raise or lower the signal
Summary of the method: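 Endothelial monolayers (human umbilical vein, primary) are dosed, incubated 24 h, and assayed for Tissue Factor by ELISA; DMSO serves as negative control for bidirectional fitting.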

[16] = BSK_3C_uPAR: BioMAP Diversity Plus: 3C Assay for Urokinase-type plasminogen activator receptor (uPAR) Biomarker Activity (AID 2282998); details: BioMAP 3C HUVEC, uPAR biomarker ELISA; actives raise or lower the signal
Summary of the method: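 Readout: ELISA for surface uPAR. System: human umbilical vein endothelial primary cells, 24 h after chemical exposure. Analysis: bidirectional fit, DMSO baseline.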

[17] = BSK_3C_VCAM1: BioMAP Diversity Plus: 3C Assay for Vascular cell adhesion molecule 1 (VCAM1) Biomarker Activity (AID 2282999); details: BioMAP 3C HUVEC, VCAM1 ELISA, cytokine-stimulated; actives raise or lower the signal
Summary of the method: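 Human umbilical vein endothelial cells (3C system), biomarker read by ELISA 24 h after dosing; bidirectional fit against DMSO baseline. Cytotoxicity tracked by SRB total-protein staining in parallel cultures at biomarker time.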

[18] = target: Oxysterols receptor LXR-alpha (Homo sapiens) (UniProt Q13133); assay: ATG_LXRa_TRANS: Attagene TRANS-FACTORIAL HepG2 Assay for human Liver X Receptor alpha (LXRa) (AID 2282980; active means hit-call score of the fitted dose curve at least 0.9, where 1 is the maximum); details: HepG2 Attagene TRANS reporter, LXRa transactivation
Oxysterols receptor LXR-alpha (Homo sapiens), sequence (Q13133 whole entry, looked up, the tested form may be a part): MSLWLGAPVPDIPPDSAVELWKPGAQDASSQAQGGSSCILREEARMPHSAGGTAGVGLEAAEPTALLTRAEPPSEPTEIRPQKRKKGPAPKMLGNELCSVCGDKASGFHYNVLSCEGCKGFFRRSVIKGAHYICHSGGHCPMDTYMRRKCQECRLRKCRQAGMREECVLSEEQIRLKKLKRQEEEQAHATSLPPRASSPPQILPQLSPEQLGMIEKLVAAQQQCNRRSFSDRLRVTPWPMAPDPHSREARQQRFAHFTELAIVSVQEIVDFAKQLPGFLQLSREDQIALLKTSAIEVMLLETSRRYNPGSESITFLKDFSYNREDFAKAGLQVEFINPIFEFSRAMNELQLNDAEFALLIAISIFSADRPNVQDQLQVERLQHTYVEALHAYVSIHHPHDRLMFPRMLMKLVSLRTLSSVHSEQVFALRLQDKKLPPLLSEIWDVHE
Summary of the method: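 In this multiplexed TRANS system, compounds act on HepG2 cells carrying GAL4-UAS reporter units and a receptor-GAL4 fusion for 24 h. Induced reporter RNA is amplified, fluorescently labelled and sized by capillary electrophoresis, with DMSO as baseline.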

[19] = target: Oxysterols receptor LXR-beta (Homo sapiens) (UniProt P55055); assay: ATG_LXRb_TRANS: Attagene TRANS-FACTORIAL HepG2 Assay for human Liver X Receptor beta (LXRb) (AID 2282981; active means hit-call score of the fitted dose curve at least 0.9, where 1 is the maximum); details: HepG2 Attagene TRANS GAL4-LXRb reporter, mRNA
Oxysterols receptor LXR-beta (Homo sapiens), sequence (P55055 whole entry, looked up, the tested form may be a part): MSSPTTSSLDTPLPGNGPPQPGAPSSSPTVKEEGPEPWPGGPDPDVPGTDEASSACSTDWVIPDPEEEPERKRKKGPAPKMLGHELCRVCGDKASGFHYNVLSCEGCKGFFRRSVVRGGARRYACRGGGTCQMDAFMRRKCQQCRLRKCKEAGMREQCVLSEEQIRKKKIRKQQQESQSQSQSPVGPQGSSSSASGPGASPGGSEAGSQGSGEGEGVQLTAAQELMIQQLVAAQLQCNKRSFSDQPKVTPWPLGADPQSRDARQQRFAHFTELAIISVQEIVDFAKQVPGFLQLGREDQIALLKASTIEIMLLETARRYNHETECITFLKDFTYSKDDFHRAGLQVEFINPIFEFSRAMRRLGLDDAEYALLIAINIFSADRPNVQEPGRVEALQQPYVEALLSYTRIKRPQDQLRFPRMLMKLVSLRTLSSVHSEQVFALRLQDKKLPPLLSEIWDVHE
Summary of the method: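 Gain-of-signal mRNA reporter endpoint, DMSO as negative control. Transiently transfected HepG2 cells carrying the NR-Gal4 chimera and GAL4-UAS reporter units were treated 24 h; transcripts quantified by RT-PCR and capillary electrophoresis fluorescence.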

Measured: AC50

CCC(C)(CCCC(C)C)OC(C)=O (stereo unspecified)
inactive: [1] | [2] | [3] | [4] | [5] | [6] | [7] | [8] | [9] | [10] | [11] | [12]

CC(C)(O)CCc1ccccc1
inactive: [1] | [2] | [3] | [4] | [13] | [6] | [8] | [9] | [14] | [10] | [11] | [12]

O=C1OC2(c3ccc(O)cc3Oc3cc(O)ccc32)c2ccccc21
inactive: [1] | [2] | [3] | [4] | [6] | [7] | [9] | [10] | [11] | [15] | [16] | [17]

CCCCCCOC(C)=O
inactive: [1] | [2] | [18] | [19] | [3] | [4] | [5] | [13] | [6] | [8] | [9] | [14] | [10] | [11] | [12]

CN(C)CCC=C1c2ccccc2CCc2ccccc21
inactive: [1] | [2] | [18] | [5] | [6] | [7] | [8]
active: [14] 13.4 µM | [10] 33.4 µM | [11] 24.6 µM | [12] 23.1 µM

CC1=CC(C)C(C=O)C(C)C1 (stereo unspecified) (tested in a mixture with another compound)
inactive: [1] | [2] | [19] | [4] | [13] | [6] | [8] | [9] | [14] | [10] | [11] | [12] | [15] | [16] | [17]

CC(=O)c1ccc(O)cc1
inactive: [1] | [2] | [3] | [4] | [5] | [6] | [8] | [9] | [14] | [10] | [11] | [12]

CCCc1ccc(O)cc1
active: [10] 36 µM
inactive: [1] | [2] | [19] | [13] | [6] | [7] | [8] | [9] | [14] | [11] | [12]

C/C=C(\C)C(=O)OC/C=C(\C)CCC=C(C)C
inactive: [1] | [3] | [4] | [5] | [6] | [7] | [8] | [9] | [11] | [12]
active: [13] 20 µM | [10] 100 µM

NC(N)=NC(N)=NCCc1ccccc1
inactive: [1] | [19] | [3] | [6] | [8] | [9] | [14] | [11]
active: [10] 6.3 µM

CC(C)N(c1ccccc1)C(C)C
inactive: [1] | [19] | [3] | [4] | [13] | [6] | [7] | [8] | [14] | [10] | [11]

c1coc(CNc2ncnc3nc[nH]c23)c1
active: [10] 33.8 µM
inactive: [1] | [19] | [3] | [4] | [5] | [13] | [6] | [8] | [9] | [11] | [12]

CCCC[N+](C)(CCCC)CCCC
inactive: [1] | [18] | [5] | [6] | [7] | [8] | [9] | [10] | [11]

CC1=CC(O)CC(C)(C)C1 (stereo unspecified)
inactive: [1] | [19] | [5] | [6] | [7] | [9] | [14] | [10] | [11] | [12]

CC(O)CN (stereo unspecified)
inactive: [1] | [19] | [3] | [5] | [13] | [6] | [7] | [8] | [9] | [14] | [10] | [11]

CC(CCO)CC(C)(C)C (stereo unspecified)
inactive: [1] | [18] | [3] | [4] | [13] | [6] | [8] | [9] | [14] | [10] | [11] | [12]

CC(=O)c1ccc(C)cc1
inactive: [1] | [19] | [3] | [4] | [5] | [6] | [7] | [9] | [14] | [10] | [11] | [15] | [16] | [17]

CC(=N[Si](C)(C)C)O[Si](C)(C)C
inactive: [1] | [19] | [3] | [5] | [6] | [7] | [8] | [9] | [14] | [10] | [11] | [12]

[Cu+]
active: [10] 2.29 µM
inactive: [1] | [19] | [3] | [13] | [6] | [7] | [8] | [9] | [11]

CCOC(=O)CC(C)C
inactive: [1] | [19] | [3] | [4] | [6] | [7] | [8] | [9] | [10] | [11]

NC(=O)c1cnccn1
inactive: [1] | [3] | [4] | [13] | [6] | [7] | [8] | [9] | [14] | [10] | [11] | [12]

Nc1ccc(N)c([N+](=O)[O-])c1
inactive: [1] | [18] | [19] | [4] | [5] | [6] | [11] | [15] | [16] | [17]
